{"source": "paper PMC8384837", "about": "“Expanding the binding specificity for RNA recognition by a PUF domain”", "experiment_in_all_cases": "yeast three-hybrid, YBZ-1, SC-Leu-His + 0.5 mM 3-AT, 4 days", "settings_in_all_cases": "tags: N-Gal4 AD-HA kept; label: inside an RPR1-promoter hybrid RNA with tandem MS2 sites; ssRNA", "key": {"PUM1 PUF domain R5-TRY": {"molecular_target": "PUM1 PUF domain R5-TRY (Homo sapiens, UniProt Q14671 828-1176, C1007T;Q1011Y)", "summary_of_the_method": "(§1)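 Repeat regions from input (SC-Leu) and selection (SC-Leu-His + 0.5 mM 3-AT) plates were PCR-amplified and Illumina-sequenced after four days of growth. The cells were strain YBZ-1 with a LexA–MS2 coat fusion and a HIS3 reporter, co-expressing Pumilio-1 PUF domain libraries and matching RNA elements from a centromeric plasmid. The interaction score is the log change in variant frequency from input to selection, taken in log2 with a pseudocount of 1 for absent variants.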"}, "PUM1 PUF domain R3-PFY": {"molecular_target": "PUM1 PUF domain R3-PFY (Homo sapiens, UniProt Q14671 828-1176, C935P;R936F;Q939Y)", "summary_of_the_method": "as §1"}, "PUM1 PUF domain R6-AFR": {"molecular_target": "T1, PUM1 PUF domain R6-AFR (Homo sapiens, UniProt Q14671 828-1176, N1043A;Y1044F;Q1047R)", "T1 sequence": "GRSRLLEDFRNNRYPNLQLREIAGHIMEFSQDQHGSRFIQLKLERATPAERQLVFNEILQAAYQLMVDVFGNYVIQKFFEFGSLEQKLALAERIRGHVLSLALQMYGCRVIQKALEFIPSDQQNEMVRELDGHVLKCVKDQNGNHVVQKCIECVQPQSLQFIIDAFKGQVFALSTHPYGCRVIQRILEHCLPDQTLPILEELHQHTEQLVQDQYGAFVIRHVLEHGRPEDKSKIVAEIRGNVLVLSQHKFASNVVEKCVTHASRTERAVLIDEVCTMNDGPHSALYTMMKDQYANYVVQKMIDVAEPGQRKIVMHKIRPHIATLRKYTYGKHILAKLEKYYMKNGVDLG", "summary_of_the_method": "as §1"}, "PUM1 PUF domain R4-TRG": {"molecular_target": "PUM1 PUF domain R4-TRG (Homo sapiens, UniProt Q14671 828-1176, N971T;H972R;Q975G)", "summary_of_the_method": "as §1"}, "PUM1 PUF domain R6-GYK": {"molecular_target": "T2, PUM1 PUF domain R6-GYK (Homo sapiens, UniProt Q14671 828-1176, N1043G;Q1047K)", "T2 sequence": "T1 sequence with A216G, F217Y, R220K", "summary_of_the_method": "as §1"}, "PUM1 PUF domain R6-NFL": {"molecular_target": "T3, PUM1 PUF domain R6-NFL (Homo sapiens, UniProt Q14671 828-1176, Y1044F;Q1047L)", "T3 sequence": "T1 sequence with A216N, R220L", "summary_of_the_method": "as §1"}, "PUM1 PUF domain R4-DHV": {"molecular_target": "PUM1 PUF domain R4-DHV (Homo sapiens, UniProt Q14671 828-1176, N971D;Q975V)", "summary_of_the_method": "as §1"}, "PUM1 PUF domain R7-KWN": {"molecular_target": "PUM1 PUF domain R7-KWN (Homo sapiens, UniProt Q14671 828-1176, S1079K;N1080W;E1083N)", "summary_of_the_method": "as §1"}, "PUM1 PUF domain R5-NAI": {"molecular_target": "PUM1 PUF domain R5-NAI (Homo sapiens, UniProt Q14671 828-1176, C1007N;R1008A;Q1011I)", "summary_of_the_method": "as §1"}, "PUM1 PUF domain R1-KTY": {"molecular_target": "PUM1 PUF domain R1-KTY (Homo sapiens, UniProt Q14671 828-1176, S863K;R864T;Q867Y)", "summary_of_the_method": "as §1"}}, "note": "Substitutions are numbered along the chain they refer to."}
{"sequence": "GGCUAGAACUAGUGGAUCCCCCGGCGCCCGGCGGCUCGAGCCCGGGUAAGUGUAAAUAGUCUGCAUGCCGCCGGGCGCCAUGCCUGCAGGUCGACUCUAGAAAACAUG", "values": [{"measurement": "binding signal", "setting": "PUM1 PUF domain R5-TRY", "result": "4.49 log2 enrichment (interaction score)"}, {"measurement": "binding signal", "setting": "PUM1 PUF domain R3-PFY", "result": "4.24 log2 enrichment (interaction score)"}, {"measurement": "binding signal", "setting": "PUM1 PUF domain R6-AFR", "result": "4.43 log2 enrichment (interaction score)"}, {"measurement": "binding signal", "setting": "PUM1 PUF domain R4-TRG", "result": "5.35 log2 enrichment (interaction score)"}, {"measurement": "binding signal", "setting": "PUM1 PUF domain R6-GYK", "result": "2.87 log2 enrichment (interaction score)"}, {"measurement": "binding signal", "setting": "PUM1 PUF domain R6-NFL", "result": "5.25 log2 enrichment (interaction score)"}]}
{"sequence": "GGCUAGAACUAGUGGAUCCCCCGGCGCCCGGCGGCUCGAGCCCGGGUAAGUGUACAUAGUCUGCAUGCCGCCGGGCGCCAUGCCUGCAGGUCGACUCUAGAAAACAUG", "values": [{"measurement": "binding signal", "setting": "PUM1 PUF domain R4-DHV", "result": "5.75 log2 enrichment (interaction score)"}]}
{"sequence": "GGCUAGAACUAGUGGAUCCCCCGGCGCCCGGCGGCUCGAGCCCGGGUAAGUGUAUAUAGUCUGCAUGCCGCCGGGCGCCAUGCCUGCAGGUCGACUCUAGAAAACAUG", "values": [{"measurement": "binding signal", "setting": "PUM1 PUF domain R4-DHV", "result": "6.27 log2 enrichment (interaction score)"}]}
{"sequence": "GGCUAGAACUAGUGGAUCCCCCGGCGCCCGGCGGCUCGAGCCCGGGUAAGUGCAAAUAGUCUGCAUGCCGCCGGGCGCCAUGCCUGCAGGUCGACUCUAGAAAACAUG", "values": [{"measurement": "binding signal", "setting": "PUM1 PUF domain R6-AFR", "result": "4.86 log2 enrichment (interaction score)"}]}
{"sequence": "GGCUAGAACUAGUGGAUCCCCCGGCGCCCGGCGGCUCGAGCCCGGGUAAGUCUAAAUAGUCUGCAUGCCGCCGGGCGCCAUGCCUGCAGGUCGACUCUAGAAAACAUG", "values": [{"measurement": "binding signal", "setting": "PUM1 PUF domain R7-KWN", "result": "5.98 log2 enrichment (interaction score)"}]}
{"sequence": "GGCUAGAACUAGUGGAUCCCCCGGCGCCCGGCGGCUCGAGCCCGGGUAAGUGUUAAUAGUCUGCAUGCCGCCGGGCGCCAUGCCUGCAGGUCGACUCUAGAAAACAUG", "values": [{"measurement": "binding signal", "setting": "PUM1 PUF domain R5-NAI", "result": "3.43 log2 enrichment (interaction score)"}]}
{"sequence": "GGCUAGAACUAGUGGAUCCCCCGGCGCCCGGCGGCUCGAGCCCGGGUAAGUGUAAAUUGUCUGCAUGCCGCCGGGCGCCAUGCCUGCAGGUCGACUCUAGAAAACAUG", "values": [{"measurement": "binding signal", "setting": "PUM1 PUF domain R1-KTY", "result": "3.93 log2 enrichment (interaction score)"}]}
